Compounds with a hit are over-represented: about 3% of the library has one in this group of screens.
Vc quorum ag: quorum light induction in luxS cqsA deficient V. cholerae; V. cholerae BH1578 lux reporter, luminescence, 6 h; actives 0.16% (n = 350,000); AID 588436; activation, % at 18.7 µM; in the data active = activation mostly above about 9.7%, no sharp cut-off
BioA inh-1: BioA (M. tuberculosis) enzyme inhibition; purified M. tuberculosis BioA enzyme, plate reader; inhibition, % at 9.99 µM; actives 0.096% (n = 360,000); in the data active = inhibition above about 40%
GDH-TPI inh: GDH-TPI coupled enzyme inhibition counter-screen; GDH-TPI coupled enzyme counterscreen, NADH absorbance; inhibition, % at 4.8 µM; actives 1.2% (n = 360,000); in the data active = inhibition above about 30%
FBA Mtb inh: inhibits M. tuberculosis FBA enzyme | P9WQA3 | purified M. tuberculosis FBA, fluorescence read-out | inhibition, % at 1 µM | actives 2.3% (n = 360,000); in the data active = inhibition above about 27%
BioA inh-2: blocks M. tuberculosis BioA aminotransferase. shares compounds with BioA inh-1. purified BioA enzyme, plate reader, dose response. max activity, %. 310 tested, under 10 active;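 also: top concentration of the dilution series was 10 µM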
Target sequence (P9WQ81 whole entry, looked up): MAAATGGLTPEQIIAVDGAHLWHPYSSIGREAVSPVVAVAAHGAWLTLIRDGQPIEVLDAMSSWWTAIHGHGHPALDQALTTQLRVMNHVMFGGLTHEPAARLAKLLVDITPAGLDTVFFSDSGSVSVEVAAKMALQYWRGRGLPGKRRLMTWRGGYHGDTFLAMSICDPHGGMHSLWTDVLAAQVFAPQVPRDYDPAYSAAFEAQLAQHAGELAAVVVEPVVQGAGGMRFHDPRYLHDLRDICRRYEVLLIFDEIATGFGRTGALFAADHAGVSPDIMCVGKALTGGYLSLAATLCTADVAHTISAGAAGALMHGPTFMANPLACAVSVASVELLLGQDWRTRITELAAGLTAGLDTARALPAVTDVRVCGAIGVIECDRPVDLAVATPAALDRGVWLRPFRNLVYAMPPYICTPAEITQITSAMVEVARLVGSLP
HepG2 cytotox: HepG2 viability loss; AID 651898; max activity, %; shares compounds with BioA inh-1; 310 tested, under 10 active; HepG2 cytotoxicity, plate reader
3T3 cytotox 5: kills NIH3T3 cells; AID 651900; 310 tested, under 10 active; NIH3T3 cytotoxicity, plate reader; activity change, negative = cytotoxicity, % at 26 µM; shares compounds with BioA inh-1
Large screens that a line does not name were inactive (follow-up assays come after a bar, where shown). Unless noted, no rule for the calls is given here.

C[C@@H]1CCCCO[C@H](CN(C)CC2CCCCC2)[C@H](C)CN([C@@H](C)CO)C(=O)c2cc(NS(=O)(=O)c3ccccc3)ccc2O1	none (no result: Vc quorum ag, GDH-TPI inh, FBA Mtb inh)
CC(=O)c1ccc(N2CCN(C(=O)Cc3cccs3)CC2)cc1	BioA inh-1 49 | BioA inh-2 inactive | HepG2 cytotox inactive | 3T3 cytotox 5 inactive
Cc1cc(C)n2nc(C(=O)Nc3cccnc3)nc2n1	BioA inh-1 65 | BioA inh-2 inactive | HepG2 cytotox inactive | 3T3 cytotox 5 inactive
O=C(Nc1ccc2c(c1)[C@H]1C[C@@H](CC(=O)N3CCc4ccccc4C3)O[C@@H](CO)[C@H]1O2)c1cccnc1	BioA inh-1 42 (no result: Vc quorum ag, GDH-TPI inh, FBA Mtb inh) | BioA inh-2 inactive | HepG2 cytotox inactive | 3T3 cytotox 5 inactive
Cc1ccc(S(=O)(=O)N(C)C[C@H]2Oc3ccc(NS(=O)(=O)c4cccs4)cc3C(=O)N([C@H](C)CO)C[C@@H]2C)cc1	none (no result: Vc quorum ag, GDH-TPI inh, FBA Mtb inh)
COc1cc(/C=N/NC(=O)Cc2ccc(Br)cc2)cc(OC)c1O	none
O=[N+]([O-])c1ccc(/C=C/C2=NN(c3ccccc3)C(c3ccco3)C2)o1 (stereo unspecified)	none (no result: BioA inh-1)
CC(Oc1ccc2c(-c3ccccc3)cc(=O)oc2c1)C(=O)NCc1ccccn1 (stereo unspecified)	BioA inh-1 42 | BioA inh-2 inactive | HepG2 cytotox inactive | 3T3 cytotox 5 inactive
CCOc1ccc(CCNC(=O)c2cnc(C)cn2)cc1OCC	BioA inh-1 69 | BioA inh-2 inactive | HepG2 cytotox inactive | 3T3 cytotox 5 inactive
O=C(C[C@H]1C[C@@H]2c3cc(NC(=O)c4cccnc4)ccc3O[C@@H]2[C@@H](CO)O1)NCC(F)(F)F	BioA inh-1 44 (no result: Vc quorum ag, GDH-TPI inh, FBA Mtb inh) | BioA inh-2 inactive | HepG2 cytotox inactive | 3T3 cytotox 5 inactive
C/C=C/c1ccc2c(c1)O[C@@H](CN(C)C(=O)Nc1ccccc1)[C@H](C)CN([C@H](C)CO)S2(=O)=O	BioA inh-1 42 (no result: Vc quorum ag, GDH-TPI inh, FBA Mtb inh) | BioA inh-2 inactive | HepG2 cytotox inactive | 3T3 cytotox 5 inactive
c1cc2c(cc1N1CCCCC1)CNCc1cnnn1-2	none (no result: Vc quorum ag, GDH-TPI inh)
COc1ccc(C(=O)NNC2=CC(=O)CC(C)(C)C2)cc1	none
COC(=O)c1c(C(=O)OC)c(-c2cccc(F)c2)n2c1CS(=O)C2 (stereo unspecified)	BioA inh-1 98 | BioA inh-2 inactive | HepG2 cytotox inactive | 3T3 cytotox 5 inactive
COc1cc(C(=O)N2Cc3cc4ccccc4nc3C2C)cc(OC)c1OC (stereo unspecified)	BioA inh-1 69 | BioA inh-2 inactive | HepG2 cytotox inactive | 3T3 cytotox 5 inactive
CC(C)n1c(N2CCN(C(=O)c3cccs3)CC2)nc2ccccc21	BioA inh-1 42 | BioA inh-2 inactive | HepG2 cytotox inactive | 3T3 cytotox 5 inactive
O=C(C[C@@H]1C[C@H]2c3cc(NC(=O)c4cccnc4)ccc3O[C@H]2[C@@H](CO)O1)NCc1cc(F)ccc1F	BioA inh-1 41 (no result: Vc quorum ag, GDH-TPI inh, FBA Mtb inh) | BioA inh-2 inactive | HepG2 cytotox inactive | 3T3 cytotox 5 inactive
COc1cc2c3cc1Oc1cc(ccc1O)C[C@@H]1c4c(cc(OC)c(O)c4Oc4cccc(c4)C[C@@H]3N(C)CC2)CC[N+]1(C)C	BioA inh-1 51 | BioA inh-2 inactive | HepG2 cytotox inactive | 3T3 cytotox 5 inactive
Nc1nc(NCCOCCO)nc(NCc2ccccc2)c1[N+](=O)[O-]	none
C[C@H](CO)N1C[C@H](C)[C@@H](CN(C)Cc2ccc(C(=O)Nc3ccccc3N)cc2)Oc2c(NC(=O)Nc3ccc4c(c3)OCO4)cccc2C1=O	none (no result: Vc quorum ag, GDH-TPI inh, FBA Mtb inh)
O=C(C[C@H]1CC[C@H](NC(=O)C2CC2)[C@@H](CO)O1)Nc1nccs1	none (no result: Vc quorum ag, GDH-TPI inh, FBA Mtb inh)
COc1ccc(-c2c(C#Cc3ccsc3)c3cc(-c4ccc(C(N)=O)cc4)ccc3n2C)cc1	none
CC(=O)c1ccc(C(=O)N2CCCC(Nc3ccc(C(C)C)cc3)C2)s1 (stereo unspecified)	BioA inh-1 67 | BioA inh-2 inactive | HepG2 cytotox inactive | 3T3 cytotox 5 inactive
C[C@H]1CN([C@@H](C)CO)C(=O)c2cccc(NS(=O)(=O)c3ccc(F)cc3)c2O[C@H]1CN(C)C	none (no result: Vc quorum ag, GDH-TPI inh, FBA Mtb inh)
CC(C)(C)OC(=O)N/N=C\C=C\c1ccc2c(c1)OCO2	none (no result: BioA inh-1)
CSCCCNC(=S)N1CCN(c2ccc(C(C)=O)cc2)CC1	none
CC1(C(=O)NCc2cccc(Cl)c2)Cc2c(-c3ccccc3)ccnc2O1 (stereo unspecified)	none
C/C=C/c1ccc2c(c1)O[C@@H](CN(C)C(=O)Nc1ccc(OC)cc1)[C@@H](C)CN([C@@H](C)CO)S2(=O)=O	BioA inh-1 41 (no result: Vc quorum ag, GDH-TPI inh, FBA Mtb inh) | BioA inh-2 inactive | HepG2 cytotox inactive | 3T3 cytotox 5 inactive
O=C(NN=C1CCCC1)c1ccccc1[N+](=O)[O-]	none
COc1cc(-c2nc3ccccc3nc2-c2ccc(O)c(OC)c2)ccc1O	BioA inh-1 51 | BioA inh-2 inactive | HepG2 cytotox inactive | 3T3 cytotox 5 inactive
CCCNC(=O)N1C[C@@H](O)COC[C@H]2O[C@H](CC(=O)N3CCOCC3)CC[C@@H]21	none (no result: Vc quorum ag, GDH-TPI inh, FBA Mtb inh)
COc1ccccc1-c1cc(C(F)(F)F)nc(S(=O)(=O)CCCC(=O)O)n1	BioA inh-1 60 | BioA inh-2 inactive | HepG2 cytotox inactive | 3T3 cytotox 5 inactive
CCCC(=O)Nc1cccc(NC(=O)c2ccc(C)c([N+](=O)[O-])c2)c1	BioA inh-1 44 | BioA inh-2 inactive | HepG2 cytotox inactive | 3T3 cytotox 5 inactive
C[C@H](CO)N1C[C@H](C)[C@H](CN(C)C(=O)Nc2ccc3c(c2)OCO3)Oc2c(NC(=O)C3CCOCC3)cccc2C1=O	none (no result: Vc quorum ag, GDH-TPI inh, FBA Mtb inh)
O=C(NCC1CC1)[C@@H]1[C@@H](CO)[C@@H]2Cn3c(ccc(-c4cccc(F)c4)c3=O)[C@@H]2N1CC1CC1	none (no result: Vc quorum ag, GDH-TPI inh, FBA Mtb inh)
COCC(=O)N(C)C[C@H]1Oc2cc(C#CCC3CCCC3)ccc2S(=O)(=O)N([C@@H](C)CO)C[C@@H]1C	none (no result: Vc quorum ag, GDH-TPI inh, FBA Mtb inh)
C[C@@H]1CN([C@@H](C)CO)C(=O)c2cc(-c3ccc(C#N)cc3)cnc2O[C@H]1CN(C)CC1CCCC1	none (no result: Vc quorum ag, GDH-TPI inh, FBA Mtb inh)
CCN(CC)CCNC(=O)c1cn(CC)c2ccc(S(=O)(=O)N3CCc4ccccc4C3)cc2c1=O	BioA inh-1 59 | BioA inh-2 inactive | HepG2 cytotox inactive | 3T3 cytotox 5 inactive
Cc1ccc(-c2nnc(N3CCN(C(=O)CSc4ncn[nH]4)CC3)c3ccccc23)cc1	BioA inh-1 52 | BioA inh-2 inactive | HepG2 cytotox inactive | 3T3 cytotox 5 inactive
CN(C)C(=O)C[C@@H]1C[C@@H]2c3cc(NC(=O)c4cccnc4)ccc3O[C@@H]2[C@@H](CO)O1	BioA inh-1 48 (no result: Vc quorum ag, GDH-TPI inh, FBA Mtb inh) | BioA inh-2 inactive | HepG2 cytotox inactive | 3T3 cytotox 5 inactive
O=C(C[C@@H]1CC[C@H](NC(=O)CN2CCOCC2)[C@H](CO)O1)NC1CCCCC1	none (no result: Vc quorum ag, GDH-TPI inh, FBA Mtb inh)
O=C(Nc1ncc2c(n1)CC(c1ccco1)CC2=O)c1ccco1 (stereo unspecified)	BioA inh-1 54 | BioA inh-2 inactive | HepG2 cytotox inactive | 3T3 cytotox 5 inactive
